Test results taken from PubChem BioAssay (Tox21).
The source made the active and inactive calls. Entries that show only a call come without a potency. The call rests on the fitted dose curve.

Experiment: G protein-coupled receptor (GPCR) small molecule agonists, calcium flux assay: HEK293 wild type cell line counter screen (AID 1920065)
Settings: HEK293 WT calcium flux, fluorescence, agonist mode; series mostly up to 57.6 µM
Description: U.S. Tox21 Program National Center for Advancing Translational Sciences [NCATS] Division of Preclinical Innovation [DPI] U.S. Environmental Protection Agency [EPA] National Institutes of Environmental Health Sciences [NIEHS] National Toxicology Program [NTP] U.S. Food and Drug Administration [FDA] Assay overview: The increased intracellular calcium release that occurred upon G protein-coupled receptor (GPCR) activation led to the frequent use of calcium flux assays to detect GPCR activation. For the purpose of studying and screening compounds that may activate GPCR, receptor-overexpressing models were typically generated using Hek293 wild-type (WT) cells. In order to eliminate the compounds that may have induced calcium release for non-specific activation, a counter-assay utilizing calcium flux on Hek293 WT cells was performed. The data were formulated in order to serve as a control for any calcium flux detection utilizing Hek293 cells with either GPCR overexpression or gene modification. The procurement of Hek293 WT cells from ATCC. Fluorescence intensity can be utilized to determine the activation of the compound in a calcium flux assay. As a counter control, this cell line was utilized to screen the Tox21 10K compound library.
Assay Protocol Summary: Hek293 cells were dispensed at 1500cells/4uL/well in 1536-well black wall/clear bottom plates using a multidrop dispenser. After the assay plates were incubated at a 37 C/5% CO2 incubator for 18 hours, 4 uL of Calcium Dye Solution was added to each well. The plates were incubated at 37 C for 1 hour. For agonist mode, 23 nL of compounds dissolved in DMSO, positive control (ATP) or DMSO only was transferred to the assay plate by a pin tool station. The fluorescence intensity in the plates was measured using FDSS 7000EX kinetic plate reader with a filter set of Ex/Em=480/540 for 3 min at 1 sec intervals. Each test compound was measured at 15 concentrations and in triplicates.
In the case of Cc1c(O)cccc1C(=O)N[C@@H](CSc1ccccc1)[C@H](O)CN1C[C@H]2CCCC[C@H]2C[C@H]1C(=O)NC(C)(C)C, the Potency is reported as “inactive”.
With CC1(C)[C@H](C(=O)OCc2cccc(Oc3ccccc3)c2)[C@@H]1C=C(Cl)Cl the Potency was “inactive”.
For CCOC(=O)n1ccn(C)c1=S, the Potency was “inactive”.
For ON(Cc1ccccc1)Cc1ccccc1, the Potency was “inactive”.
In the case of O=C(O)[C@@H]1[C@H]2C[C@H]3c4[nH]c5ccccc5c4CCN3C[C@@H]2CC[C@@H]1O, the Potency is reported as “inactive”.
For COc1ccc(N=[N+]([O-])c2ccc(OC)cc2)cc1, the Potency was “inactive”.
With CC(C)CCOC(=O)c1ccccc1 the Potency was “inactive”.
In the case of CCCN[C@H]1CCc2nc(N)sc2C1, the Potency is reported as “inactive”.
With Nc1nc(N)nc(-c2ccccc2)n1 the Potency was “inactive”.
With Cc1cccc(C)c1NC(=O)CN1CCCCCC1 the Potency was “inactive”.
For CC(=O)OCc1ccco1, the Potency was “inactive”.
For CCCCCCCCCCCCCC, the Potency was “inactive”.
In the case of N[C@@H](CSSC[C@H](N)C(=O)O)C(=O)O, the activation is reported as -0.257% [at 0.217 µM] (inactive).
For O=C(O)/C=C/c1cnc[nH]1, the Potency was “inactive”.
In the case of CCCCCCCCC1CCC(=O)O1 (stereo not given), the Potency is reported as “inactive”.
For O=[N+]([O-])c1ccc(F)cc1F, the Potency was “inactive”.
For CC1CCc2nccnc21 (stereo not given), the Potency was “inactive”.
For CCC(=O)O[C@H]1[C@H](O[C@@H]2[C@@H](C)[C@H](O[C@H]3C[C@@](C)(OC)[C@@H](O)[C@H](C)O3)[C@@H](C)C(=O)O[C@H](CC)[C@@](C)(O)[C@H](O)[C@@H](C)C(=O)[C@H](C)C[C@@]2(C)O)O[C@H](C)C[C@@H]1N(C)C, the Potency was “inactive”.
In the case of CCN(CC)CCOc1ccc(/C(=C(\Cl)c2ccccc2)c2ccccc2)cc1, the Potency is reported as “inactive”.
For CC(C)Oc1ccc2c(=O)c(-c3ccccc3)coc2c1, the Potency was “inactive”.
In the case of CC(C)CCCC(C)CCCC(C)CCCCC(C)CCCC(C)CCCC(C)C (stereo not given), the Potency is reported as “inactive”.
In the case of CC(=O)S[C@H](C(=O)N[C@H]1Cc2ccccc2[C@H]2CCC[C@@H](C(=O)O)N2C1=O)C(C)C, the Potency is reported as “inactive”.
In the case of OCCCCCCCl, the Potency is reported as “inactive”.
In the case of CCCCN(CCCC)CCCCCCN(CCCC)CCCC, the Potency is reported as “inactive”.
In the case of O[C@@H]([C@H](O)[C@H](O)CBr)[C@H](O)CBr, the Potency is reported as “inactive”.
With CCc1ccccc1O the Potency was “inactive”.
With C=CC(=O)OCCOC(=O)C=C the Potency was “inactive”.
With CC12CCC(C1)C(C)(C)C2O (stereo not given) the Potency was “inactive”.
For O=C(/C=C/c1ccccc1)OCc1ccccc1, the Potency was “inactive”.
For CC(C)=CCCC(C)CCOC(=O)C(C)C (stereo not given), the Potency was “inactive”.
With COc1ccc2cc3[n+](cc2c1OC)CCc1cc2c(cc1-3)OCO2 the Potency was “inactive”.
In the case of [O]=[Zr], the Potency is reported as “inactive”.
In the case of CO[Si](CCCNCCNCCN)(OC)OC, the Potency is reported as “inactive”.
With CCCSSCCC the Potency was “inactive”.
For COC(=O)c1ccccc1C(=O)c1ccc(OCCN2CCCCC2)cc1, the Potency was “inactive”.
With Brc1cc(Br)cc(Br)c1 the Potency was “inactive”.
In the case of COc1ccccc1N=Nc1c(S(=O)(=O)O)cc2cc(S(=O)(=O)O)cc(NC(C)=O)c2c1O, the Potency is reported as “inactive”.
In the case of CCOC(=O)c1ccc(N)cc1, the Potency is reported as “inactive”.
With CCC(N)(CO)CO the Potency was “inactive”.
In the case of O=C1NCCN1CCO, the Potency is reported as “inactive”.
